Assay results from PubChem BioAssay (NCATS).
Results filed as inconclusive are left out. The source made the active and inactive calls. Calls come from the whole dose curve; as a rule, active = well fitted inhibition curve with a large enough effect; inconclusive = small, poorly fitted or top-dose-only effect; inactive = flat fitted curve, though single readings scatter.

system: W2; test: qHTS profiling for inhibitors of Plasmodium falciparum proliferation (AID 504749); note: nearly all actives have a fitted effect of over 60% in size;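 for activity, negative = inhibition: 0% = DMSO vehicle and full inhibition = artemisinin control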; conditions: P. falciparum in erythrocytes, SYBR Green DNA, 72 h; series mostly up to 28.7 µM; activity, negative = inhibition: at the top concentration
Summary of the method: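 Readout was DNA-dye fluorescence from lysed cultures, ex 485/em 535 nm. Parasitized red cells had grown 72 h with compound; data scaled between 0.29 uM artemisinin and DMSO wells and corrected using vehicle-only plates.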
Potency is the fitted concentration of half-maximal effect.

| SMILES | activity, negative = inhibition | Potency |
| --- | --- | --- |
| CC(C(=O)O)c1ccc(N2Cc3ccccc3C2=O)cc1 (stereo not given) | 14.5% (inactive) |  |
| CC1=C(/C=C/C(C)=C/C=C/C(C)=C/C=C/C=C(C)/C=C/C=C(C)/C=C/C2=C(C)CCCC2(C)C)C(C)(C)CCC1 | 10.6% (inactive) |  |
| O=C1C(=O)c2ncccc2-c2cccnc21 |  | 1070 nM (active) |
| O=C(O)CCC(=O)C(=O)O | 2.69% (inactive) |  |
| CCCCCCCC/C=C\CCCCCCCC(=O)O | -5.54% (inactive) |  |
| CCOc1ccc2c(c1)C(C)=CC(C)(C)N2 | -2.51% (inactive) |  |
| CCC(=O)NCCC1CCc2ccc3c(c21)CCO3 (stereo not given) | 2.37% (inactive) |  |
| IC(I)I | 2.1% (inactive) |  |
| Cc1c(C)c2c(c(C)c1O)CC[C@@](C)(CCC[C@H](C)CCC[C@H](C)CCCC(C)C)O2 | 1.46% (inactive) |  |
| CCCCC(=O)O[C@]1(C(=O)CO)[C@H](C)C[C@H]2[C@@H]3CCC4=CC(=O)C=C[C@]4(C)[C@@]3(F)[C@@H](O)C[C@@]21C |  | 13500 nM (active) |
| O=CCCCC=O |  | 13500 nM (active) |
| C=CCSSSCC=C | -2.1% (inactive) |  |
| CCCCCCCCCCCCCC[n+]1ccc(C)cc1 |  | 1690 nM (active) |
| CO[C@H](C(=O)[C@@H](O)[C@@H](C)O)C1Cc2cc3cc(O[C@H]4C[C@@H](O[C@H]5C[C@@H](O)[C@H](O)[C@@H](C)O5)[C@@H](O)[C@@H](C)O4)c(C)c(O)c3c(O)c2C(=O)[C@H]1O[C@H]1C[C@@H](O[C@H]2C[C@@H](O[C@H]3C[C@](C)(O)[C@H](O)[C@@H](C)O3)[C@H](O)[C@@H](C)O2)[C@H](O)[C@@H](C)O1 (stereo not given in full) |  | 169 nM (active) |
| CO[C@H]1C[C@@H]2CC[C@@H](C)[C@@](O)(O2)C(=O)C(=O)N2CCCC[C@H]2C(=O)O[C@H]([C@H](C)C[C@@H]2CC[C@@H](OCCO)[C@H](OC)C2)CC(=O)[C@H](C)/C=C(\C)[C@@H](O)[C@@H](OC)C(=O)[C@H](C)C[C@H](C)/C=C/C=C/C=C/1C |  | 757 nM (active) |
